According to the supplement of paper PMC11732987, “Enantioselective OTUD7B fragment discovery through chemoproteomics screening and high-throughput optimisation” (Communications Chemistry, 2025):

Columns and labels:
Experiment in all cases: log2 ratio of Biotin-Ahx-Ub-VS probe labelling (fragment/DMSO); higher = less target engagement (more negative = stronger competition), active = hit call of the paper (q ≤ 0.05, log2 ratio ≤ -1)
Conditions in all cases: compound concentration: 200 uM; treatment time: 3 h
USP19 = target: T1, USP19 (UniProt O94966)
T1 sequence (whole entry): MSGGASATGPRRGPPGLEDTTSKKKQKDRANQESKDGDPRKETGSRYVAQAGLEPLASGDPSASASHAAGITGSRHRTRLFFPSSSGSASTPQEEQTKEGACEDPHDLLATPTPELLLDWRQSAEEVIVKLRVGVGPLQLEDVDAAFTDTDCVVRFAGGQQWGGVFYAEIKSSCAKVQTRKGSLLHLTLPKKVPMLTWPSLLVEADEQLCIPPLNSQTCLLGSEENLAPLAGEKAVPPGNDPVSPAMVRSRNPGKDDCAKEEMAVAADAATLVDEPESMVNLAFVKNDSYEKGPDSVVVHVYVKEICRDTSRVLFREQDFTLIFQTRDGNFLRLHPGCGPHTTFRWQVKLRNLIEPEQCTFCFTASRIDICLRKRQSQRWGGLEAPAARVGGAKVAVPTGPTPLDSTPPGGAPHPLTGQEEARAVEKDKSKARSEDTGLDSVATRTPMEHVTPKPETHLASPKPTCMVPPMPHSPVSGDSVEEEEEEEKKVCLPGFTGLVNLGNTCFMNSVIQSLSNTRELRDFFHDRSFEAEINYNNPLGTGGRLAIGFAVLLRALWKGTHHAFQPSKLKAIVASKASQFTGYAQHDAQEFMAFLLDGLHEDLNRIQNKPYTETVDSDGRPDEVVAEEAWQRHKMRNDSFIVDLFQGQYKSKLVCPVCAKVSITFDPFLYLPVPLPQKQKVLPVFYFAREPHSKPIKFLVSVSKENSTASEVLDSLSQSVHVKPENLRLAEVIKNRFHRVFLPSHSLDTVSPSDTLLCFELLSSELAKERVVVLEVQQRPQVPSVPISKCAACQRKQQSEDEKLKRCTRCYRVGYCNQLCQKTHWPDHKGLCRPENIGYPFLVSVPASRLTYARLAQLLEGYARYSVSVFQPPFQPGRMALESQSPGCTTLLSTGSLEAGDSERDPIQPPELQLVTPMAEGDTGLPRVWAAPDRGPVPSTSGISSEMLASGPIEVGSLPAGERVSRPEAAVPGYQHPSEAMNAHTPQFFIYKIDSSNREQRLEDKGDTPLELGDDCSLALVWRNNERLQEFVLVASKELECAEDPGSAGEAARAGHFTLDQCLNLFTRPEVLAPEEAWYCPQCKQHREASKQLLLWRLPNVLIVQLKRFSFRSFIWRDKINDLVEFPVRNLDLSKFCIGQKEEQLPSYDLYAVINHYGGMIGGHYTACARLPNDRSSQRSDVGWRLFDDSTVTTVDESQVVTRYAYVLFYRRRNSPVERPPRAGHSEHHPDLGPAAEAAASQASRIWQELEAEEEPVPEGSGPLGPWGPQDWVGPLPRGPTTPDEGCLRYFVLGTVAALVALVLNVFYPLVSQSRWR
In short: (§1)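 Fragment (200 µM) or vehicle was incubated for 3 h with triplicate HEK293T lysate samples of 495 µg, which were then treated with Biotin-Ahx-Ub-VS at 0.5 µM final for 1 h. Labelled DUBs were enriched on NeutrAvidin, digested with LysC and trypsin, and analysed by diaPASEF LC-MS/MS. Values are average log2 fragment/vehicle ratios from an unpaired t-test on global-median-normalised Spectronaut label-free quantities, using proteins with ≥2 unique peptides.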

USP22 = target: T2, USP22 (UniProt Q9UPT9)
T2 sequence (whole entry): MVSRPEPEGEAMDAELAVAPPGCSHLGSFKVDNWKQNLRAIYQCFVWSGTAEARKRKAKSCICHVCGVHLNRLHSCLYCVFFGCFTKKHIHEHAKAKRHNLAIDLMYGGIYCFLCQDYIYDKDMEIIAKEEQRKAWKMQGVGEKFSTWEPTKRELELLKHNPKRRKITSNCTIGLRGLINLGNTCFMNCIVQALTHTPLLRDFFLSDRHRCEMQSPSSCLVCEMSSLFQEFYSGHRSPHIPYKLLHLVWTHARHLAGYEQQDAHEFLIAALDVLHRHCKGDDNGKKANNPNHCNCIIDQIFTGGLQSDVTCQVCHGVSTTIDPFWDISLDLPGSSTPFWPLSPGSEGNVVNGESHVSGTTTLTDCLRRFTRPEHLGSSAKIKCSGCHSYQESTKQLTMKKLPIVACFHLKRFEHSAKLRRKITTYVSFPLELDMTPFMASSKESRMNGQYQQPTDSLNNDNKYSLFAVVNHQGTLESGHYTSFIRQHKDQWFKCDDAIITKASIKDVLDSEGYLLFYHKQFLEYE
In short: as §1

USP24 = USP24 (UniProt Q9UPU5)
In short: as §1

USP25 = target: T3, USP25 (UniProt Q9UHP3)
T3 sequence (whole entry): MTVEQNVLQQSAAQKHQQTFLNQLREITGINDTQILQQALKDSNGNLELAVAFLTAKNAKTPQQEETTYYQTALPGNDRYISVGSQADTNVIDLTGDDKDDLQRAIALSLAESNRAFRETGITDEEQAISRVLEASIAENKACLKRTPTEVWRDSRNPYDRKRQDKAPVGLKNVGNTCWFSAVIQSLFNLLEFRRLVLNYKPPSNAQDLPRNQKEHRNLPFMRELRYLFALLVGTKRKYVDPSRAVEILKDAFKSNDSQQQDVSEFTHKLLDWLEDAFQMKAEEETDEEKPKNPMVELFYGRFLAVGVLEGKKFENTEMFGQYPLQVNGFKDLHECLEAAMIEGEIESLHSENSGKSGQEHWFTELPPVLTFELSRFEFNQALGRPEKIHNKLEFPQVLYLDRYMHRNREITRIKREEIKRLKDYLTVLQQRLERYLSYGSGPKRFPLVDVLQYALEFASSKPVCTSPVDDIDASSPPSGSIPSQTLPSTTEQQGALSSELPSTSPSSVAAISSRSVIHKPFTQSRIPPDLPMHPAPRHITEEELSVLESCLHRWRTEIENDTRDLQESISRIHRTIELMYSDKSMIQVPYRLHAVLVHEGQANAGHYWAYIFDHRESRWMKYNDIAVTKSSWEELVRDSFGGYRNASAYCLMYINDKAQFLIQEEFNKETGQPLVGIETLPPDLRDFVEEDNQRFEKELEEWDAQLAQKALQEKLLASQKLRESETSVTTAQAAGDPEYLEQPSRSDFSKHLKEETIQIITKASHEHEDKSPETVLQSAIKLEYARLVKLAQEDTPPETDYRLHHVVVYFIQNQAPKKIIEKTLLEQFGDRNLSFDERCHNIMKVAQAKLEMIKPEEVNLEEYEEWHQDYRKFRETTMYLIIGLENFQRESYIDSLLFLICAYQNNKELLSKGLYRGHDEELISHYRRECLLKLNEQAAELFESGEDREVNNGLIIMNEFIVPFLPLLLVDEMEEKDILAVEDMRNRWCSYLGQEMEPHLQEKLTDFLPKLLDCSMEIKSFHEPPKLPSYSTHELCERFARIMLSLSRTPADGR
In short: as §1

USP28 = target: T4, USP28 (UniProt Q96RU2)
T4 sequence (whole entry): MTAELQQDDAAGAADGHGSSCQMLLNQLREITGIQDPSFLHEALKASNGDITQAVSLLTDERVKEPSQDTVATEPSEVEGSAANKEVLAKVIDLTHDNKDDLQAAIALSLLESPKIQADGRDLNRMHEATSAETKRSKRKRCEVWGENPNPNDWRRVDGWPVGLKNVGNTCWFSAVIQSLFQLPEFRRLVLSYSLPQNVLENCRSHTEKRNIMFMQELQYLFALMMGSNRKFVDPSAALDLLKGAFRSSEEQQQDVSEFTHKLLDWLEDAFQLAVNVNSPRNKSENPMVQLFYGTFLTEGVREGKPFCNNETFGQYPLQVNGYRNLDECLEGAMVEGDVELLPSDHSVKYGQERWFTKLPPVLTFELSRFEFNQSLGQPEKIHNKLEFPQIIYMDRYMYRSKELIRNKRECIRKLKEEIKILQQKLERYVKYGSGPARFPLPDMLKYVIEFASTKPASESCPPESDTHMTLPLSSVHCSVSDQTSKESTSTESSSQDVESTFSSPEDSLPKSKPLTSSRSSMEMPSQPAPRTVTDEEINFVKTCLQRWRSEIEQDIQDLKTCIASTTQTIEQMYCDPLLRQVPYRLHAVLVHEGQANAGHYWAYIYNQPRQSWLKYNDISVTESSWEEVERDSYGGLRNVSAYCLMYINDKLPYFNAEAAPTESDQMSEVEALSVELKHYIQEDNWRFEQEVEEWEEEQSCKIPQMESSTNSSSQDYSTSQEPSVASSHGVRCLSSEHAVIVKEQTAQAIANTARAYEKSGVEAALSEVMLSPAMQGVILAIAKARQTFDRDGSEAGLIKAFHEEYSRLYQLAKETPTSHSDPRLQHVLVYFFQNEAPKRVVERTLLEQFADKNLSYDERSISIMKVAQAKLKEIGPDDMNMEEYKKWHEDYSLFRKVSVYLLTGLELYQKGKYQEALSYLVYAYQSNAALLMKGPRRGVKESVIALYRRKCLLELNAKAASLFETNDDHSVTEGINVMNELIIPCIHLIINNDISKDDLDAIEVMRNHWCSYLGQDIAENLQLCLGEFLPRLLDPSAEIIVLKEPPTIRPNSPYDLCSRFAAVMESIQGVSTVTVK
In short: as §1

Measured: log2 ratio of Biotin-Ahx-Ub-VS probe labelling

Sequence of USP24 (Q9UPU5 whole entry): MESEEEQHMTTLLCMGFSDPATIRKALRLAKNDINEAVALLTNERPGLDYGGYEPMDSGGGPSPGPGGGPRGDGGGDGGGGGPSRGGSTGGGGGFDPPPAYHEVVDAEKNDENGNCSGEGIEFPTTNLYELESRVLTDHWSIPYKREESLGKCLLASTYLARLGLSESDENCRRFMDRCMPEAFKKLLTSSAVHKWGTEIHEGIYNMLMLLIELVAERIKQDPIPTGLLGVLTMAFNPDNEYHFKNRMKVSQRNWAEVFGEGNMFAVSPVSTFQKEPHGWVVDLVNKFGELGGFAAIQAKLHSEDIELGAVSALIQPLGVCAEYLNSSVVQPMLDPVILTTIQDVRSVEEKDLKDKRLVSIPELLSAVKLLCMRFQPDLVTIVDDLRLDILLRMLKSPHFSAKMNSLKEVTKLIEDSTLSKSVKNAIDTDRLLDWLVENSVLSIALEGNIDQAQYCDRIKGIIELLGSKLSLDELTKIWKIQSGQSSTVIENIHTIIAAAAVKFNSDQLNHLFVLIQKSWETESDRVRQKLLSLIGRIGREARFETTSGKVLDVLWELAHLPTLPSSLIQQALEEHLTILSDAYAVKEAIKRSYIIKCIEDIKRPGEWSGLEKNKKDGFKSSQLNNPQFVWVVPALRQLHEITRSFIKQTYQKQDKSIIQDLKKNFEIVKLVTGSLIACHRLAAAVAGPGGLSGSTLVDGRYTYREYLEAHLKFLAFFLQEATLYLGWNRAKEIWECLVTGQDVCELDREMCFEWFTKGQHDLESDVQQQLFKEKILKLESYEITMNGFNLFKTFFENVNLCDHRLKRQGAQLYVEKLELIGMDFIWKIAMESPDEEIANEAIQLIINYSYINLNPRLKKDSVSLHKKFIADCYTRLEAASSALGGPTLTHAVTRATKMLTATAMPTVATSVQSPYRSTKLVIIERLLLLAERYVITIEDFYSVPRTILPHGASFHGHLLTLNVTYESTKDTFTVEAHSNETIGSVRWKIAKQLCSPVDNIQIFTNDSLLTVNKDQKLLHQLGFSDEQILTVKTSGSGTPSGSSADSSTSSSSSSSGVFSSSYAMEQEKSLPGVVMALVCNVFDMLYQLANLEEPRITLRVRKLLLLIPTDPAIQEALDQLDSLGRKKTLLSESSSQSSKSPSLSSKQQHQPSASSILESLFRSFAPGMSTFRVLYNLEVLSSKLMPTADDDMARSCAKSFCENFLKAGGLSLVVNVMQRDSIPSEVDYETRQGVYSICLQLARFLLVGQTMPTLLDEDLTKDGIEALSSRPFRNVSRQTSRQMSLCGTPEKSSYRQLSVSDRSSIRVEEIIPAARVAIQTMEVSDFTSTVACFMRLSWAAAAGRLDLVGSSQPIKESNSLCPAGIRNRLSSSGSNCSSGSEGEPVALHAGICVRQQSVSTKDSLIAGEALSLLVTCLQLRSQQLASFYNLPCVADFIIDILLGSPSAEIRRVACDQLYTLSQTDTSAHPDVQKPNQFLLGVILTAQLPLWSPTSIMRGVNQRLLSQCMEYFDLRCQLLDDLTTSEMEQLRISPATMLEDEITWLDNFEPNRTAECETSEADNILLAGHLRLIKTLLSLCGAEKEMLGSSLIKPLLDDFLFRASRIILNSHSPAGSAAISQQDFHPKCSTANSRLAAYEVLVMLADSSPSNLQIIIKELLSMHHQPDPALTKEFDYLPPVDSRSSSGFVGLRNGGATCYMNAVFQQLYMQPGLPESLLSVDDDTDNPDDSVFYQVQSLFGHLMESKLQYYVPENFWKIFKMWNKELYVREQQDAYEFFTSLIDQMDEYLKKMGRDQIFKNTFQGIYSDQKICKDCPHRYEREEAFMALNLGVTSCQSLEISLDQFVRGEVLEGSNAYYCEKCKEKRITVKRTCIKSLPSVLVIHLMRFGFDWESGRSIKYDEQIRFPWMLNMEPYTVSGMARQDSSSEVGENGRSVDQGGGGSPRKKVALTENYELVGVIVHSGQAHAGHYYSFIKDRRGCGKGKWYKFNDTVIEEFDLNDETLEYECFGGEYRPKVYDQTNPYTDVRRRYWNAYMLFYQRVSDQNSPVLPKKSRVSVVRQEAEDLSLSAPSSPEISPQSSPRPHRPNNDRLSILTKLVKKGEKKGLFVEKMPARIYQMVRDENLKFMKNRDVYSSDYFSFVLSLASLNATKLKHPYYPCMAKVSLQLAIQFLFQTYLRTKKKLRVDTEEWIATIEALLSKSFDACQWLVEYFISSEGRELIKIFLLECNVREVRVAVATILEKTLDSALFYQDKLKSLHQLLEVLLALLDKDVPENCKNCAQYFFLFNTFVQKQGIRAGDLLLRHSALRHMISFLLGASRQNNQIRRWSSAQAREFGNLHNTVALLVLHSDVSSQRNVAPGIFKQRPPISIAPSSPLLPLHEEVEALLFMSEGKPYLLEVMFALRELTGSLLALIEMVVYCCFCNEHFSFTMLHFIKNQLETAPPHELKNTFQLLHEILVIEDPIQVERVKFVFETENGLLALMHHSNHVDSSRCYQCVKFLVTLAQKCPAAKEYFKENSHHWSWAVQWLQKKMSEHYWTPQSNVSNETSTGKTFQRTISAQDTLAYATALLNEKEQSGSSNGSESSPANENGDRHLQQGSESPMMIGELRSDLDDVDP

Cc1ccc(C)c(Oc2ccc(CNC(=O)CCl)cn2)c1.Cl
inactive: USP19 -0.382 | USP22 -0.856 | USP24 -0.83 | USP25 -0.627 | USP28 -0.765
